# Assay results published in the supplement of paper PMC12645437, “Orthogonal IMiD-Degron Pairs Induce Selective Protein Degradation in Cells” (ACS Chemical Biology, 2025).
# The full ranking holds about 8,300 sequences; the median of “log2 fold change of degron read counts, EGFP-low vs EGFP+ sorted cells (limma voom), compound-induced degradation” is about -1.1, and the highest 2% start at about 3.2. This is one part of a sample in which the highest values are shown more often than they occur.
# Biological target: T1, CRBN, Q96SW2
# T1 chain: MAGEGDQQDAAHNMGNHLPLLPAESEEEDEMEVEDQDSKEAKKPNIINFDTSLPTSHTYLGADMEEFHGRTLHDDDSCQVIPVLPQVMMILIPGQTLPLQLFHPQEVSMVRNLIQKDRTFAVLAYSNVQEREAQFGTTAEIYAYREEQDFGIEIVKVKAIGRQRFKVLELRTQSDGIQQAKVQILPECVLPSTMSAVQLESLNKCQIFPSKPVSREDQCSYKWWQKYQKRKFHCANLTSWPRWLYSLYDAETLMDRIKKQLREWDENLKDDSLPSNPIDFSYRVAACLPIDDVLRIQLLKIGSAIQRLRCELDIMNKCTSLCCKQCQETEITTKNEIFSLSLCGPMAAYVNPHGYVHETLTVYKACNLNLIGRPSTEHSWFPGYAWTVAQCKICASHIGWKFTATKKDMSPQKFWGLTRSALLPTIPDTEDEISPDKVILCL
# Experiment: log2 fold change of degron read counts, EGFP-low vs EGFP+ sorted cells (limma voom), compound-induced degradation; higher = more compound-induced degradation of the degron-EGFP fusion; degrons are variants of IKZF1/3 zinc finger 2; compound dose not given here
# Conditions: Jurkat, 18 h
# Procedure: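 Pooled library of 8380 IKZF3 ZF2 degron mutants (positions 146-167 varied within the IKZF3 130-189 degron; only the varied core is printed, flanks not printed) fused to EGFP with IRES-mCherry, lentivirally expressed in Jurkat cells. mCherry+ cells were treated with one IMiD compound for 18 h (dose not stated) and FACS-sorted into EGFP-low and EGFP+ populations. Degron sequences were counted by NGS, and log2FC (EGFP-low vs EGFP+) was estimated by limma voom over 3 biological replicates.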
# [1] = compound: compound 19 (5-tert-butyl-thalidomide)
# [2] = compound: compound 22 (5-morpholino-thalidomide)
# [3] = compound: compound 33 (diphenyl IMiD analogue)
# 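Also: pooled lentiviral library of zinc finger degron-EGFP fusions in mCherry-positive Jurkat cells, FACS-sorted after compound exposure, with degron abundance counted by next-generation sequencing.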
Sequence,log2 fold change of degron read counts [1],log2 fold change of degron read counts [2],log2 fold change of degron read counts [3],log2 fold change of degron read counts (compound: thalidomide)
"FDCNVCGAKFTQKGNLLRHIKL [46F_47D_49N_50V_52G_53A_54K_55F_67L_, Q9UKT9]",-1.36,-2.41,-2.78,-0.891
"LECPICGFYCTQKGNLLRHIKL [46L_47E_49P_50I_52G_53F_54Y_55C_67L_, Q9UKT9]",0.407,0.1,2.47,3.34
"LYCPICGFYCTQKGNLLRHIKL [46L_47Y_49P_50I_52G_53F_54Y_55C_67L_, Q9UKT9]",3.22,3.11,2.72,1.82
"LTCPICGFYCTQKGNLLRHIKL [46L_47T_49P_50I_52G_53F_54Y_55C_67L_, Q9UKT9]",1.69,2.58,2.93,3.24
"LKCPICGFYCTQKGNLLRHIKL [46L_47K_49P_50I_52G_53F_54Y_55C_67L_, Q9UKT9]",-0.431,-0.605,-1.14,0.828
"LNCPICGFYCTQKGNLLRHIKL [46L_47N_49P_50I_52G_53F_54Y_55C_67L_, Q9UKT9]",1.76,1.72,1.52,2.04
"LLCPICGFYCTQKGNLLRHIKL [46L_47L_49P_50I_52G_53F_54Y_55C_67L_, Q9UKT9]",0.305,0.574,1.63,1.96
"FCCEICGHIFTQKGNLLRHIKL [46F_47C_49E_50I_52G_53H_54I_55F_67L_, Q9UKT9]",-2.19,-2.44,-1.42,-1.61
"FLCNQCGRTFTQKGNLLRHIKL [46F_47L_49N_50Q_52G_53R_54T_55F_67L_, Q9UKT9]",-2.4,-2.94,-3.37,-2.18
"FNCPQCGANFTQKGNLLRHIKL [46F_47N_49P_50Q_52G_53A_54N_55F_67L_, Q9UKT9]",-1.43,-2.18,-1.52,-2.31
"FTCEICGAYFTQKGNLLRHIKL [46F_47T_49E_50I_52G_53A_54Y_55F_67L_, Q9UKT9]",0.598,1.53,2.02,2.85
"FICNICGATFTQKGNLLRHIKL [46F_47I_49N_50I_52G_53A_54T_55F_67L_, Q9UKT9]",-1.79,0.00658,1.15,1.1
"FVCNICGAQFTQKGNLLRHIKL [46F_47V_49N_50I_52G_53A_54Q_55F_67L_, Q9UKT9]",-0.604,1.47,2.69,1.92
"FQCNICGAQFTQKGNLLRHIKL [46F_47Q_49N_50I_52G_53A_54Q_55F_67L_, Q9UKT9]",-0.94,1.3,1.62,3.28
"FYCNICGAQFTQKGNLLRHIKL [46F_47Y_49N_50I_52G_53A_54Q_55F_67L_, Q9UKT9]",2.24,3.15,1.75,0.339
"FACNICGAQFTQKGNLLRHIKL [46F_47A_49N_50I_52G_53A_54Q_55F_67L_, Q9UKT9]",2.04,1.62,0.179,-0.104
"FWCNICGAQFTQKGNLLRHIKL [46F_47W_49N_50I_52G_53A_54Q_55F_67L_, Q9UKT9]",2.02,3.59,1.86,0.626
"FRCNICGAQFTQKGNLLRHIKL [46F_47R_49N_50I_52G_53A_54Q_55F_67L_, Q9UKT9]",-1.02,-0.868,-0.156,0.111
